From PubChem BioAssay (NCI) come the findings set out here.

About 83,000 compounds went through this panel and 20% of them were active in at least one assay; those are over-represented in the sample as a whole.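 Negative percent growth values reflect cell death: -40 means 40% of the cells present at the start died, and -100 means all died.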 A number with no mark means an inactive call. Calls of active or inactive are those of the source. How the source made its calls: active means growth percent below 10; inactive means the rest.

Some test systems named below: EKVX NSCLC; SN12C renal; UO-31 renal; TK-10 renal; ACHN renal; CAKI-1 renal; CCRF-CEM leukemia; MOLT-4 leukemia; SR leukemia.
Holding throughout (test): NCI-60 one-dose screen, 48 h (100 = growth as untreated, 0 = no growth, -100 = all killed)
Holding throughout (details): 10 µM unless noted

With `O=C(O)c1ccccc1C(=O)OC1CCCC2CCCC21` (stereo not given), the growth in the assay with EKVX NSCLC was 92.4%; in the assay with SN12C renal, 95.8%; in the assay on UO-31 renal, 104%; in the assay on TK-10 renal, 116%; in the assay with ACHN renal it was 103%; in the assay on CAKI-1 renal, 93.1%. Moreover, the growth with CCRF-CEM leukemia is 97%; in the assay with MOLT-4 leukemia it was 98.7%; in the assay on SR leukemia it was 104%.
Take `CC(C)C(=O)Cc1cnccn1`: the growth was 99.4% in the assay with EKVX NSCLC; 98.6% with SN12C renal; 90.8% in the assay on UO-31 renal; 104% with TK-10 renal; 108% in the assay on ACHN renal; 83.4% in the assay on CAKI-1 renal. For the same compound, the figures for the growth with CCRF-CEM leukemia, in the assay with MOLT-4 leukemia and with SR leukemia were 115%, 123% and 114%, respectively.
Take `Clc1nc(Cl)c2ncn(-c3ccccc3)c2n1`: the growth with EKVX NSCLC was 73.3%; in the assay on SN12C renal it was 82%; in the assay on UO-31 renal it was -77.3% (active); with TK-10 renal it was 71.9%; in the assay on ACHN renal, 68.6%; with CAKI-1 renal it was -79.9% (active). In addition, the growth in the assay on CCRF-CEM leukemia was 80.3%; with MOLT-4 leukemia, 44.2%; with SR leukemia it was 39%.
Regarding `COc1cc2c(cc1OC)C1CCN3C(=O)CCC3N1CC2` (stereo not given), the growth with EKVX NSCLC is 114%; in the assay on SN12C renal it was 109%; in the assay on UO-31 renal, 99.7%; in the assay on TK-10 renal, 104%; in the assay with ACHN renal, 102%; with CAKI-1 renal, 115%. The growth is 102% in the assay with CCRF-CEM leukemia, 97.3% in the assay with MOLT-4 leukemia and 95.8% in the assay on SR leukemia.
Consider `CCN(CC)CCNc1ccc(Cl)cc1Cl`, for which the growth in the assay with EKVX NSCLC was 113%; in the assay on SN12C renal it was 113%; in the assay on UO-31 renal, 87.3%; in the assay on TK-10 renal, 103%; with ACHN renal, 113%; with CAKI-1 renal, 94.6%. The growth with CCRF-CEM leukemia was 104%; in the assay with MOLT-4 leukemia it was 95.9%; in the assay with SR leukemia, 95.1%.
Take `COc1cc(C2NC(c3ccc(Cl)cc3)C(C)C(=NC(=O)c3cnccn3)C2C)cc(OC)c1OC` (stereo not given): the growth with EKVX NSCLC is 99.3%; with SN12C renal it was 107%; in the assay on UO-31 renal it was 83%; with TK-10 renal, 103%; with ACHN renal it was 102%; in the assay with CAKI-1 renal, 84.7%. The growth in the assay on CCRF-CEM leukemia is 92.4%; in the assay on MOLT-4 leukemia it was 85.3%; with SR leukemia it was 106%.
As for `C[N+]1(CCc2ccccc2)CCC(CCC2CC[N+](C)(CCc3ccccc3)CC2)CC1` (stereo not given), the growth in the assay on EKVX NSCLC is 97.2%; with SN12C renal, 88.5%; with UO-31 renal, 72.7%; with TK-10 renal, 96.9%; with ACHN renal, 101%; with CAKI-1 renal it was 96.6%. Moreover, the growth in the assay on CCRF-CEM leukemia was 127%; with MOLT-4 leukemia, 123%; with SR leukemia it was 120%.
Turning to `Cc1cc(NC(=O)Nc2cc(Cl)ccc2C)no1`, the growth in the assay with EKVX NSCLC is 87%; in the assay on SN12C renal it was 109%; with UO-31 renal, 96.2%; in the assay with TK-10 renal, 231%; with ACHN renal, 103%; with CAKI-1 renal, 96.1%. Also, the growth in the assay with CCRF-CEM leukemia is 109%; with MOLT-4 leukemia, 97.5%; in the assay on SR leukemia, 59.4%.
Regarding `O=C(NN(C(=O)c1ccccc1)c1cccs1)c1ccccc1`, the growth in the assay with EKVX NSCLC was 112%; in the assay with SN12C renal, 97.1%; with UO-31 renal, 66.1%; in the assay with TK-10 renal, 91.7%; with ACHN renal, 104%; in the assay with CAKI-1 renal, 110%. Besides, the growth in the assay with CCRF-CEM leukemia is 93.8%; in the assay on MOLT-4 leukemia, 107%; with SR leukemia, 100%.
Take `CO[C@H]1/C=C/O[C@@]2(C)Oc3c(C)c(O)c4c(O)c(c(/C=N/N5C(C)CN(Cc6ccccc6)CC5C)c(O)c4c3C2=O)NC(=O)/C(C)=C\C=C\[C@H](C)[C@H](O)[C@@H](C)[C@@H](O)[C@@H](C)[C@H](OC(C)=O)[C@@H]1C` (stereo not given in full): the growth with EKVX NSCLC is 64.7%; in the assay on SN12C renal, 87%; in the assay on UO-31 renal it was 34.1%; in the assay with TK-10 renal, 69.1%; in the assay with ACHN renal it was 70.1%; with CAKI-1 renal, 117%. Besides, the growth in the assay on CCRF-CEM leukemia is 285%; in the assay with MOLT-4 leukemia, 217%; with SR leukemia, 212%.
For the compound `COc1ccc(C2CC(c3ccc(OC)c(OC)c3)=NN2C(=O)c2cc(OC)c(OC)c(OC)c2)cc1` (stereo not given), the growth with EKVX NSCLC was 48.2%; in the assay on SN12C renal, 41.5%; in the assay on UO-31 renal, 21.1%; in the assay with TK-10 renal, 18.4%; in the assay with ACHN renal it was 48.7%; in the assay on CAKI-1 renal it was 12.1%. In addition, the growth in the assay on CCRF-CEM leukemia was 24.3%; with MOLT-4 leukemia, 47.1%; in the assay with SR leukemia it was 20.6%.
Consider `CCOC(=O)C1C(=O)OC2CCCCC21` (stereo not given), for which the growth in the assay with EKVX NSCLC was 120%; in the assay on SN12C renal, 102%; in the assay on UO-31 renal, 79.6%; with TK-10 renal it was 122%; in the assay with ACHN renal, 102%; in the assay with CAKI-1 renal, 96.1%. Also, the growth with CCRF-CEM leukemia is 106%; in the assay with MOLT-4 leukemia, 89%; with SR leukemia, 88%.
As for `CCCc1cc(=O)n2c(C(=O)Nc3ccccc3OC)c(C(=O)Nc3ccc(F)cc3)sc2n1`, the growth in the assay on EKVX NSCLC is 52.8% [30 µM]; with SN12C renal, 58.1% [30 µM]; with UO-31 renal, 19.7% [30 µM]; in the assay on TK-10 renal, 37.7% [30 µM]; in the assay with ACHN renal, 20.3% [30 µM]; in the assay on CAKI-1 renal, 5.5% [30 µM] (active). Moreover, the growth with CCRF-CEM leukemia is 58.4% [30 µM]; in the assay on MOLT-4 leukemia, 65.8% [30 µM]; in the assay with SR leukemia it was 9.34% [30 µM] (active).
For `O=c1ccn(C2CCCO2)c(=O)[nH]1` (stereo not given), the growth with EKVX NSCLC was 107%; in the assay with SN12C renal, 109%; in the assay on UO-31 renal it was 95.4%; with TK-10 renal it was 120%; in the assay on ACHN renal, 98.7%; with CAKI-1 renal, 110%. Further, the growth in the assay on CCRF-CEM leukemia is 97%; in the assay on MOLT-4 leukemia it was 97.7%; in the assay on SR leukemia, 114%.
Regarding `COc1cc(/C=C/C(=O)Nc2cccnc2Nc2cc(OC)c(OC)c(OC)c2)cc(OC)c1OC`, the growth in the assay on EKVX NSCLC was 92%; in the assay with SN12C renal, 76.1%; in the assay with UO-31 renal, 89.8%; with TK-10 renal, 116%; in the assay on ACHN renal, 96.5%; in the assay with CAKI-1 renal, 82.3%. Also, the growth was 66.1% in the assay with CCRF-CEM leukemia, 94.1% with MOLT-4 leukemia and 92.5% with SR leukemia.
